Reference: PubChem BioAssay AID720591 (Broad Institute, 2013)
Among all 1,200 compounds or so, about 60 (5%) were called active. About 1% were inconclusive and are not listed.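 The calls were made as follows: active = Decreasing signal and fitted IC50 at most twice the top valid tested dose; inconclusive = Bad fit or a level curve showing 30 to 70% inhibition; inactive = the rest.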 These entries were drawn from the full list. Results with a measured potency or affinity are listed apart.

Molecular target: NAD-dependent protein deacylase sirtuin-5, mitochondrial (Homo sapiens) (UniProt Q9NXA8)
Sequence (Q9NXA8 whole entry, looked up): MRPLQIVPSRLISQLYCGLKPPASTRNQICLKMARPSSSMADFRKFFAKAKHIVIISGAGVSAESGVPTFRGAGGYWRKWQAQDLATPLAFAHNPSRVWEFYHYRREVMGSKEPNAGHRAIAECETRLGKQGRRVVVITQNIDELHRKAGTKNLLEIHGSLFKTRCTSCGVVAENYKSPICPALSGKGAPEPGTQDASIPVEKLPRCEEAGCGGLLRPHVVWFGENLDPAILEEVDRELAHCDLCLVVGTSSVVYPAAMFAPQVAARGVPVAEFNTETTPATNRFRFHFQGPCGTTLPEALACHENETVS
Assay: SIRT5 desuccinylase inhibitors, dose response, biochemical, fluorescence imaging, cherry-pick, set 5 (AID 720591)
Details: Purified SirT5, succinyl-peptide AMC, trypsin-coupled fluorescence; series mostly up to 15 µM

outcome, inactive:
Cc1nn(CC(=O)N(C)C)c(=O)c2ccccc12, Cc1ccc(S(=O)(=O)c2nc(Cc3ccccc3)oc2N2CCOCC2)cc1, Cc1ccc(C(C(=O)NC(C)(C)C)N(C(=O)CCC(=O)Nc2ccccn2)c2ccccc2F)cc1 (stereo unspecified), CO/N=C(\C(=O)N[C@@H]1C(=O)N2C(C(=O)O)=C(COC(C)=O)CS[C@H]12)c1csc(N)n1 (stereo in doubt), Cc1ccc(-c2ccc(=O)n(CC(=O)Nc3ccc4c(c3)OCCO4)n2)cc1, COc1ccc(N2CCN(C(=O)CN(C)S(=O)(=O)c3cc(C)ccc3OC)CC2)cc1, N[C@@H](CO)c1nnc([C@H](Cc2ccc(O)cc2)NC(=O)C2CCNCC2)o1, O=S(=O)(CCc1ccncc1)c1ccc(Cl)cc1, NCC(O)CN(c1ccccc1)c1ccccc1 (stereo unspecified), O=C(c1cccc(F)c1)N1CCCC(C(=O)N2CCCCCC2)C1 (stereo unspecified), O=C(c1cccc(F)c1)N1CCCC(C(=O)N2CCCCC2)C1 (stereo unspecified), CC(=O)Nc1ccc(S(=O)(=O)Nc2ccc(-n3cnnn3)cc2)cc1, O=C(Nc1ccc(F)cc1)C1CC(=O)n2ncnc2N1 (stereo unspecified), C[C@H](CO)N1C[C@H](C)[C@@H](CN(C)Cc2ccccn2)Oc2ncc(Br)cc2C1=O, Cc1csc(NC(=O)CSc2sc3c(O)cc(=O)[nH]c3c2C#N)n1, N#Cc1c(SCC(=O)Nc2nccs2)sc2c(O)cc(=O)[nH]c12, CC(=O)N1N=C(N)SC12CCCC2, C[C@H]1CN([C@@H](C)CO)C(=O)c2cc(Br)cnc2O[C@H]1CN(C)C(=O)c1ccccn1, C[C@@H]1CN([C@H](C)CO)C(=O)CCCn2nncc2CO[C@H]1CN(C)C(=O)Nc1cccc2ccccc12, CC(C)NC(=O)N(C)C[C@@H]1OCc2cnnn2CCCC(=O)N([C@@H](C)CO)C[C@H]1C, Cc1ccnc(NS(=O)(=O)c2ccc(NC(=O)Cc3ccc(F)cc3)cc2)n1, Cc1noc(C)c1COc1ccc(C(=O)N2CCN(S(=O)(=O)c3cccc(F)c3)CC2)cc1, COc1ccc(NC(=O)CN(c2ccc(Cl)cc2)S(C)(=O)=O)cc1OC, O=C(COC(=O)CC1CC2CCC1C2)Nc1ccc(F)cc1 (stereo unspecified), O=C(COC(=O)CC1CC2CCC1C2)NCc1ccccc1 (stereo unspecified), COc1ccccc1OCCSc1nc2ccccc2n1CC(O)CO (stereo unspecified), COc1cc(C(=O)NCCCc2nc3ccccc3n2Cc2cc(C)ccc2C)cc(OC)c1OC, c1ccc(CCc2nc(-c3ccc(-n4cccc4)cc3)no2)cc1, Cc1ccc(-c2noc(CN(C)C(=O)c3ccc(Br)o3)n2)cc1, Cc1ccc(CNC(=O)C2CCCN(S(=O)(=O)N3CC(C)CC(C)C3)C2)cc1 (stereo unspecified), O=C(COc1ccccc1)Nc1ncn[nH]1, COc1cc(C)c(CN2CCN(CC(=O)Nc3ccccc3C(=O)NC3CC3)CC2)cc1OC, O=C1CCC(C(=O)N2CCCCCC2)CN1Cc1cccc(C(F)(F)F)c1 (stereo unspecified), CCOC(=O)c1c(C)[nH]c(C)c1C(=O)COC(=O)c1cc2ccccc2cc1O, CCOC(=O)c1c(C)[nH]c(C)c1C(=O)COC(=O)c1cccc(C)c1O, CCOc1ccc(CCNC(=O)Cn2nc(C)c3c(C)n(-c4ccccc4)nc3c2=O)cc1, COC(=O)[C@]12CCCCC=C1N(Cc1cccc3ccccc13)C(=O)[C@H](CC(=O)NCC1CCCCC1)C2, CC1=C(C(=O)N2CCOCC2)CC(CC(=O)NCC2CCCCC2)C(=O)N1CCC1=CCCCC1 (stereo unspecified), NC(=O)c1ccc(NC(=O)CCCc2nc(-c3ccccc3Cl)no2)cc1, Cc1ccc2c(c1)CO[C@@]21O[C@H](CCO)C[C@H](O)[C@H]1O, Cc1cccc(NC(=O)C2CCN(C(=O)c3ccco3)CC2)c1C, Cc1ccc(NC(=O)C2CCN(C(=O)c3ccco3)CC2)cc1, CC(C)CCN1CCN(Cc2cnc(N3CCCC3)s2)CC1CCO (stereo unspecified), O=C(Cc1cccs1)N1CCN(S(=O)(=O)c2ccc(Cl)c(C(F)(F)F)c2)CC1, C/C(N)=C(/C#N)C(=O)CSc1nnc(Nc2ccccc2)s1, CCSc1nnc(NC(=O)Cc2ccc(OC)cc2)s1, Cc1ccc(OCCSc2nc3ccccc3n2CCC(=O)O)cc1, CCc1ccc(S(=O)(=O)c2ccc(-n3nc(C)cc3N)cc2)cc1, c1ccc(CCn2nnc3ccccc32)cc1, CCOC(=O)c1c(-c2ccc(C)cc2)csc1NC(=O)CCN1CC(C)OC(C)C1 (stereo unspecified), CC1C(=O)N2CCCc3cc(S(=O)(=O)N4CCCCC4)cc1c32 (stereo unspecified), CCCCNC(=O)CC1C(=O)N(Cc2ccccc2)C(C)c2nc3ccccc3n21 (stereo unspecified), CCCNC(=O)CC1C(=O)N(Cc2ccccc2)C(C)c2nc3ccccc3n21 (stereo unspecified), CCCCCCN1CCN(C2CN(C3CCCCC3)S(=O)(=O)C2)CC1 (stereo unspecified), CCN(c1ccccc1)S(=O)(=O)c1nnc(NC(=O)C(C)(C)C)s1, COc1ccc(C(CNC(=O)c2cccc(S(=O)(=O)N3CCCCC3)c2)N2CCCC2)cc1 (stereo unspecified)
